Measured values from PubChem BioAssay AID1159580 (chemical genetic matrix, 2015).
Out of some 5,500 compounds screened, about 2,000 (36%) were called active. About 18% were inconclusive and are not listed. Rule as the data show it: active = normalized growth mostly below about 0.91 (no sharp cut-off); inconclusive = no clear call, values can overlap the other calls; inactive = mostly above about 0.92. Some of the results follow.

Assay: chemical genetic growth profiling, strain panel (AID 1159580);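 also: tested at 20 µM; growth read once vehicle control cultures reached saturation at 30 °C; 1 = growth at the plate median or of vehicle wells; lower values mean less growth of the strain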
Conditions: growth OD

Measured: normalized growth

O=C(O)CCCCC1CCSS1 (configuration not stated)
inactive: S. cerevisiae deletion strains, locus YJR075W, strain HOC1, active compounds read low 1 | S. cerevisiae deletion strains, locus YKL009W, strain mrt4, active compounds read low 0.978 | S. cerevisiae deletion strains, locus YKL068W, active compounds read low 1.01 | S. cerevisiae deletion strains, locus YKL085W, strain MDH1 (second series), active compounds read low 0.996 | S. cerevisiae deletion strains, locus YKL085W, strain MDH1, active compounds read low 0.996 | S. cerevisiae deletion strains, locus YKL160W, strain elf1, active compounds read low 0.988 | S. cerevisiae deletion strains, locus YKL190W, strain CNB1, active compounds read low 0.989 | S. cerevisiae deletion strains, locus YKR001C, strain vps1, active compounds read low 0.954 | S. cerevisiae deletion strains, locus YKR026C, strain gcn3, active compounds read low 0.965 | S. cerevisiae deletion strains, locus YKR091W, strain srl3, active compounds read low 0.982 | S. cerevisiae deletion strains, locus YLL001W, strain dnm1, active compounds read low 0.95 | S. cerevisiae deletion strains, locus YLL026W, active compounds read low 0.946 | S. cerevisiae deletion strains, locus YLL041C, strain sdh2, active compounds read low 0.976 | S. cerevisiae deletion strains, locus YLR027C, strain aat2, active compounds read low 0.973 | S. cerevisiae deletion strains, locus YLR039C, strain RIC1, active compounds read low 0.943 | S. cerevisiae deletion strains, locus YLR058C, strain SHM2, active compounds read low 0.968 | S. cerevisiae deletion strains, locus YLR102C, strain apc9, active compounds read low 0.984 | S. cerevisiae deletion strains, locus YLR113W, strain HOG1, active compounds read low 0.961 | S. cerevisiae deletion strains, locus YLR221C, strain rsa3, active compounds read low 0.963 | S. cerevisiae deletion strains, locus YLR258W, strain gsy2, active compounds read low 0.933 | S. cerevisiae deletion strains, locus YLR262C, strain YPT6, active compounds read low 0.969 | S. cerevisiae deletion strains, locus YLR268W, strain sec22, active compounds read low 1.06 | S. cerevisiae deletion strains, locus YLR320W, strain mms22, active compounds read low 0.98 | S. cerevisiae deletion strains, locus YLR330W, strain CHS5, active compounds read low 0.966 | S. cerevisiae deletion strains, locus YLR342W, strain FKS1 (second series), active compounds read low 0.945 | S. cerevisiae deletion strains, locus YLR342W, strain FKS1, active compounds read low 0.979 | S. cerevisiae deletion strains, locus YLR357W, strain rsc2, active compounds read low 0.901 | S. cerevisiae deletion strains, locus YLR370C, strain arc18, active compounds read low 0.986 | S. cerevisiae deletion strains, locus YLR371W, strain rom2, active compounds read low 0.973 | S. cerevisiae deletion strains, locus YLR384C, strain iki3, active compounds read low 0.977 | S. cerevisiae deletion strains, locus YLR418C, strain cdc73, active compounds read low 0.979 | S. cerevisiae deletion strains, locus YML016C, strain PPZ1, active compounds read low 0.982 | S. cerevisiae deletion strains, locus YML032C, strain rad52, active compounds read low 0.993 | S. cerevisiae deletion strains, locus YML120C, strain ndi1, active compounds read low 0.937 | S. cerevisiae deletion strains, locus YML124C, strain tub3, active compounds read low 0.98 | S. cerevisiae deletion strains, locus YMR058W, strain fet3, active compounds read low 0.968 | S. cerevisiae deletion strains, locus YMR078C, strain ctf18, active compounds read low 0.979 | S. cerevisiae deletion strains, locus YMR125W, strain sto1, active compounds read low 0.981 | S. cerevisiae deletion strains, locus YMR129W, active compounds read low 0.937 | S. cerevisiae deletion strains, locus YMR205C, strain PFK2, active compounds read low 0.921 | S. cerevisiae deletion strains, locus YMR223W, strain ubp8, active compounds read low 0.948 | S. cerevisiae deletion strains, locus YMR231W, strain pep5, active compounds read low 0.955 | S. cerevisiae deletion strains, locus YMR263W, strain SAP30, active compounds read low 0.981 | S. cerevisiae deletion strains, locus YMR307W, strain GAS1, active compounds read low 1.02 | S. cerevisiae deletion strains, locus YNL067W, strain RPL9B, active compounds read low 1.01 | S. cerevisiae deletion strains, locus YNL071W, strain lat1, active compounds read low 0.973 | S. cerevisiae deletion strains, locus YNL128W, strain TEP1, active compounds read low 0.962 | S. cerevisiae deletion strains, locus YNL153C, strain GIM3, active compounds read low 1 | S. cerevisiae deletion strains, locus YNL183C, strain NPR1, active compounds read low 0.842 | S. cerevisiae deletion strains, locus YNL209W, strain ssb2, active compounds read low 0.986 | S. cerevisiae deletion strains, locus YNL233W, strain BNI4, active compounds read low 1.01 | S. cerevisiae deletion strains, locus YNL248C, strain rpa49, active compounds read low 0.979 | S. cerevisiae deletion strains, locus YNL250W, strain rad50, active compounds read low 0.979 | S. cerevisiae deletion strains, locus YNL271C, strain bni1, active compounds read low 0.976 | S. cerevisiae deletion strains, locus YNL298W, strain CLA4, active compounds read low 0.928 | S. cerevisiae deletion strains, locus YNL307C, strain MCK1, active compounds read low 0.983 | S. cerevisiae deletion strains, locus YNL322C, strain KRE1 (second series), active compounds read low 0.97 | S. cerevisiae deletion strains, locus YNL322C, strain KRE1, active compounds read low 0.985 | S. cerevisiae deletion strains, locus YNR049C, strain mso1, active compounds read low 0.97 | S. cerevisiae deletion strains, locus YNR052C, strain pop2, active compounds read low 0.999 | S. cerevisiae deletion strains, locus YOL006C, strain TOP1, active compounds read low 1.04 | S. cerevisiae deletion strains, locus YOL012C, strain htz1 0.885 | S. cerevisiae deletion strains, locus YOL147C, strain pex11, active compounds read low 0.975 | S. cerevisiae deletion strains, locus YOR001W, strain rrp6, active compounds read low 0.962 | S. cerevisiae deletion strains, locus YOR061W, strain CKA2, active compounds read low 0.97 | S. cerevisiae deletion strains, locus YOR069W, strain VPS5, active compounds read low 0.986 | S. cerevisiae deletion strains, locus YOR070C, strain gyp1, active compounds read low 0.979 | S. cerevisiae deletion strains, locus YOR080W, strain dia2, active compounds read low 0.962 | S. cerevisiae deletion strains, locus YOR083W, strain WHI5, active compounds read low 0.989 | S. cerevisiae deletion strains, locus YOR106W, strain vam3, active compounds read low 0.957 | S. cerevisiae deletion strains, locus YOR136W, strain idh2, active compounds read low 0.969 | S. cerevisiae deletion strains, locus YOR144C, strain elg1, active compounds read low 0.973 | S. cerevisiae deletion strains, locus YOR184W, strain ser1, active compounds read low 0.973 | S. cerevisiae deletion strains, locus YOR231W, strain MKK1, active compounds read low 0.892 | S. cerevisiae deletion strains, locus YOR265W, strain rbl2, active compounds read low 0.973 | S. cerevisiae deletion strains, locus YOR270C, strain vph1, active compounds read low 1.02 | S. cerevisiae deletion strains, locus YOR290C, strain snf2, active compounds read low 0.91 | S. cerevisiae deletion strains, locus YOR316C, strain cot1, active compounds read low 0.986 | S. cerevisiae deletion strains, locus YPL051W, strain arl3, active compounds read low 0.981 | S. cerevisiae deletion strains, locus YPL055C, strain LGE1, active compounds read low 1 | S. cerevisiae deletion strains, locus YPL078C, strain atp4, active compounds read low 0.99 | S. cerevisiae deletion strains, locus YPL106C, strain sse1, active compounds read low 0.965 | S. cerevisiae deletion strains, locus YPL240C, strain hsp82, active compounds read low 0.97 | S. cerevisiae deletion strains, locus YPL241C, strain CIN2, active compounds read low 0.98 | S. cerevisiae deletion strains, locus YPL256C, strain CLN2, active compounds read low 0.94 | S. cerevisiae deletion strains, locus YPR119W, strain clb2, active compounds read low 0.977 | S. cerevisiae deletion strains, locus YPR141C, strain kar3, active compounds read low 0.985 | S. cerevisiae deletion strains, locus YPR163C, strain tif3, active compounds read low 0.989 | S. cerevisiae deletion strains, locus YPR167C, strain met16, active compounds read low 0.988 | S. cerevisiae deletion strains, strain wtn01, active compounds read low 1 | S. cerevisiae strains, strain wild type, active compounds read low 0.978
active: S. cerevisiae deletion strains, locus YLR262C, strain YPT6 (second series), active compounds read low 0.839
